Inconclusive results are not listed. Active and inactive are the calls of the source. Calls come from the whole dose curve; as a rule, active = well fitted curve in the direction sought with a large enough effect; inconclusive = small, poorly fitted or top-dose-only effect, or another doubt; inactive = no such curve, though single readings can be large; an effect the other way counts as inactive or inconclusive.
What was measured:
[1] = test system: NIH3T3; assay: qHTS assay to identify novel small-molecules to repurpose for Merkel cell carcinoma treatment (AID 1296009); conditions: MCC and control cell lines, CellTiter-Glo viability, 72 h; at 44.8 µM (top of the series) unless noted; note: nearly all actives have a fitted effect of over 60% in size
Outline: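 qHTS format: cells treated with library compounds in DMSO across 8 (NPC) or 11 (MIPE) concentrations. Readout after 72 hr at 37 degree celsius was CellTiter-Glo luminescence.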

[2] = test system: C33A; assay: Primary qHTS to identify gynecologic anti-cancer compounds using libraries of approved drugs and bioactive compounds (AID 1345084); conditions: Gynecologic cancer cell panel viability, ATPlite luminescence, 48 h; series mostly up to 57.5 µM; note: % is set by controls: 0 for no effect and ±100 for the full control effect; nearly all actives have a fitted effect of over 55% in size
Outline: (§1)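 Measured: luminescence after ATPlite addition (15 min, RT). Exposure: 48 h, 37 C, 5% CO2.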

[3] = test system: CAOV3; assay: as above; conditions: Gynecologic cancer cell panel viability, ATPlite luminescence, 48 h; series mostly up to 57.5 µM
Outline: as §1

[4] = test system: CASKI; assay: as above; conditions: Gynecologic cancer cell panel viability, ATPlite luminescence, 48 h; series mostly up to 57.5 µM
Outline: as §1

[5] = test system: Es-2; assay: as above; conditions: Gynecologic cancer cell panel viability, ATPlite luminescence, 48 h; series mostly up to 57.5 µM
Outline: as §1

[6] = test system: HeLa; assay: as above; conditions: Gynecologic cancer cell panel viability, ATPlite luminescence, 48 h; series mostly up to 57.5 µM
Outline: as §1

[7] = test system: Hek293T; assay: as above; conditions: Gynecologic cancer cell panel viability, ATPlite luminescence, 48 h, control line for the selectivity index; series mostly up to 57.5 µM
Outline: as §1

[8] = test system: JEG-3; assay: as above; conditions: Gynecologic cancer cell panel viability, ATPlite luminescence, 48 h; series mostly up to 57.5 µM
Outline: as §1

[9] = test system: OV90; assay: as above; conditions: Gynecologic cancer cell panel viability, ATPlite luminescence, 48 h; series mostly up to 57.5 µM
Outline: as §1

[10] = test system: PA-1; assay: as above; conditions: Gynecologic cancer cell panel viability, ATPlite luminescence, 48 h; series mostly up to 57.5 µM
Outline: as §1

[11] = test system: SKOV3; assay: as above; conditions: Gynecologic cancer cell panel viability, ATPlite luminescence, 48 h; series mostly up to 57.5 µM
Outline: as §1

[12] = test system: Tov-21-G; assay: as above; conditions: Gynecologic cancer cell panel viability, ATPlite luminescence, 48 h; series mostly up to 57.5 µM
Outline: as §1

[13] = test system: Tov112D; assay: as above; conditions: Gynecologic cancer cell panel viability, ATPlite luminescence, 48 h; series mostly up to 57.5 µM
Outline: as §1

CC(C)(O)c1ccc2c(c1)C(=O)C[C@H]1[C@](C)(C(=O)O)CCC[C@]21C
inactive: outcome [1] | Potency [2] | Potency [3] | outcome [4] | Potency [5] | Potency [6] | Potency [7] | Potency [8] | Potency [9] | Potency [10] | Potency [11] | Potency [12] | Potency [13]

C[C@@H]1C[C@@H](O)[C@@]2(CO)C(CO)=CCC[C@@H]2[C@@]12C[C@@H](c1ccoc1)OC2=O
inactive: outcome [1] | Potency [2] | Potency [3] | outcome [4] | Potency [5] | Potency [6] | Potency [7] | Potency [8] | Potency [9] | Potency [10] | Potency [11] | Potency [12] | Potency [13]

CO[C@@H]1[C@]2(O)C(=O)N3/C=C\C(C)(C)c4[nH]c5ccccc5c4/C=C\3C(=O)N2[C@]23[C@H](CO)C(C)(C)N2c2ccccc2[C@]13O
inactive: outcome [1] inactive [at 17.4 µM] | Potency [2] | Potency [3] | outcome [4] | Potency [5] | Potency [6] | Potency [7] | Potency [8] | Potency [9] | Potency [10] | Potency [11] | Potency [12] | Potency [13]

CCC(CC)CC1(C(=O)Nc2ccccc2SC(=O)C(C)C)CCCCC1
inactive: outcome [1] | Potency [2] | Potency [3] | outcome [4] | Potency [5] | Potency [6] | Potency [7] | Potency [8] | Potency [9] | Potency [10] | Potency [11] | Potency [12] | Potency [13]

COc1cc(/C=C/C(=O)O)ccc1O[C@@H]1O[C@H](CO)[C@@H](O)[C@H](O)[C@H]1O[C@@H]1OC[C@](O)(CO)[C@H]1O
inactive: outcome [1] inactive [at 17.4 µM] | Potency [2] | Potency [3] | outcome [4] | Potency [5] | Potency [6] | Potency [7] | Potency [8] | Potency [9] | Potency [10] | Potency [11] | Potency [12] | Potency [13]

COc1ccc(-n2c(=O)[nH]c3cc(C(=O)NCc4ccc(Cl)cc4)sc3c2=O)nc1OC
inactive: outcome [1] | Potency [2] | Potency [3] | outcome [4] | Potency [5] | Potency [6] | Potency [7] | Potency [8] | Potency [9] | Potency [10] | Potency [11] | Potency [12] | Potency [13]

CC(C)=C1CC2C(CCC2(C)O)C(C)(O)CC1=O (configuration not stated)
inactive: outcome [1] | Potency [2] | Potency [3] | outcome [4] | Potency [5] | Potency [6] | Potency [7] | Potency [8] | Potency [9] | Potency [10] | Potency [11] | Potency [12] | Potency [13]

Oc1ccc(CC2NCCc3cc(O)c(O)cc32)cc1 (configuration not stated)
inactive: outcome [1] | Potency [2] | Potency [3] | outcome [4] | Potency [5] | Potency [6] | Potency [7] | Potency [8] | Potency [9] | Potency [10] | Potency [11] | Potency [12] | Potency [13]

CC1(C)CC[C@]2(C(=O)O[C@@H]3O[C@H](CO)[C@@H](O)[C@H](O)[C@H]3O)CC[C@]3(C)C(=CCC4[C@@]5(C)CC[C@H](O[C@@H]6O[C@H](C(=O)O)[C@@H](O)[C@H](O)[C@H]6OC6OC(CO)C(O)C(O)C6O)C(C)(C)C5CC[C@]43C)[C@@H]2C1 (some centres not stated)
inactive: outcome [1] inactive [at 9.27 µM] | activity change, negative = cytotoxicity [2] 0.935% [at 11.6 µM] | activity change, negative = cytotoxicity [3] 8.5% [at 11.6 µM] | activity change, negative = cytotoxicity [4] 2.93% [at 11.6 µM] | activity change, negative = cytotoxicity [5] 5.59% [at 11.6 µM] | activity change, negative = cytotoxicity [6] 8.29% [at 11.6 µM] | activity change, negative = cytotoxicity [7] 25.2% [at 11.6 µM] | activity change, negative = cytotoxicity [8] 4.48% [at 11.6 µM] | activity change, negative = cytotoxicity [9] 1.96% [at 11.6 µM] | activity change, negative = cytotoxicity [10] 17.8% [at 11.6 µM] | activity change, negative = cytotoxicity [11] 14.1% [at 11.6 µM] | activity change, negative = cytotoxicity [12] 6.86% [at 11.6 µM] | activity change, negative = cytotoxicity [13] 7.56% [at 11.6 µM]
